Compounds with a hit are over-represented: about 1.7% of the library has one in this group of screens.
Vif inh: HIV Vif inhibition; HEK293T cells, Vif self-association by quenched fluorescence, imaging, 24 h; inhibition, % at 7.49 µM; actives 0.35% (n = 340,000); AID 602346; in the data active = inhibition above about 50%, passing the limit was not always enough; inconclusive = no clear call, values can overlap the other calls; inactive = below about 31%
CFTR F508del cor: correctors of CFTR F508del function in bronchial epithelial cells; CFBE cells, YFP halide quenching; stimulated with forskolin plus potentiator P3; % fluorescence drop versus neutral controls; activity (quench increase), % at 7.58 µM; actives 0.36% (n = 350,000);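 active = mean added fluorescence quench of at least 8% versus neutral control, with both replicates also reaching 8%; inconclusive = only one of the mean or replicate conditions met; inactive = mean below 8% and not both replicates reaching 8%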;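 note: cells transiently co-express mutant CFTR-F508del with the halide-sensitive YFP; corrector assay measuring rescue of mutant channel to the surface after 24 h compound exposure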
FGF22 binding: shifts melting point of recombinant human FGF22. Q9HCT0. recombinant FGF22 thermal shift, SYPRO orange fluorescence; percent of sucrose octasulfate shift, DMSO zero. activity (Tm shift, normalised), % at 9.99 µM. actives 1.5% (n = 340,000). AID 651658;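 active = mean Tm shift, scaled 0 neutral to 100 positive control, at about 1.3% or above, every replicate too, limit read from the data; inconclusive = no clear call, values can overlap the other calls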
Target sequence (Q9HCT0 whole entry, looked up): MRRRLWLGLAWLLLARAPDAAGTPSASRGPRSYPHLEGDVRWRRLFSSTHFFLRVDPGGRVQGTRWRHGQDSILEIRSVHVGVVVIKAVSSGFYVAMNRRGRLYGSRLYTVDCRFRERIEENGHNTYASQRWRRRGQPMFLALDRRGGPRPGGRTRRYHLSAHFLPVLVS
A number is an active result; i = inactive; ? = inconclusive; nt = not tested or not shown.

SMILES | Vif inh | CFTR F508del cor | FGF22 binding
Cc1cc(C(=O)NCC(=O)OCC(=O)NCCc2ccccc2)ccc1[N+](=O)[O-] | i | i | 44
CN(Cc1cc(=O)n2ccsc2n1)C1CCCCC1 | nt | i | i
CN1/C(=C\C(=S)NC(=O)c2ccccc2Cl)C(C)(C)c2ccccc21 | i | nt | i
CSC1=NCCN1S(=O)(=O)c1ccc2ccccc2c1 | i | i | i
CC(=O)c1c(C)[n+]([O-])c2ccc3c(non3O)c12 | i | i | i
Cc1cc2c(cc(C(=O)OC(C)C(=O)NCc3ccccc3)n2C)o1 (stereo not drawn) | i | i | i
Cc1ccc(N2C(=O)CS/C2=C(\C(Cl)=C(Cl)Cl)[N+](=O)[O-])cc1 | nt | i | i
Nc1ccc(CSc2ccccc2)cc1 | i | i | 43
COc1ccc(NC(=O)Nc2cccc(NC(C)=O)c2)c(OC)c1 | i | i | i
COc1ccc(/C=N/Nc2nonc2N)cc1 | i | nt | nt
O=C(Nc1cc(F)ccc1F)N1C[C@@H]2[C@H](c3ccccc31)[C@@H](CO)N2Cc1cccnc1 | nt | i | i
CN1C[C@@H]2[C@H](c3ccccc31)[C@@H](CO)N2C(=O)Nc1ccc(F)cc1 | nt | i | nt
c1ccc(-c2nn3c(-c4ccccc4)nnc3o2)cc1 | i | i | i
O=C(c1ccccc1)c1ccc(Cn2cc(CCCO)nn2)cc1 | i | i | i
COc1ccc(S(=O)(=O)N2CC[C@@H]3[C@H](CO)Nc4ccc(-c5ccc(C#N)cc5)cc4[C@@H]32)cc1 | nt | ? | i
C[C@H]1CN([C@@H](C)CO)C(=O)c2cc(NC(=O)NC3CCCCC3)ccc2O[C@H]1CN(C)C(=O)NC1CCCCC1 | nt | i | i
COc1ccc(S(=O)(=O)N(C)C[C@H]2Oc3ncc(/C=C/c4ccccc4)cc3C(=O)N([C@H](C)CO)C[C@@H]2C)cc1 | nt | i | i
Cc1ccc(C2=NC(C(F)(F)F)(C(F)(F)F)c3c(n(-c4ccc(F)cc4)c(=O)[nH]c3=O)N2)cc1 | i | nt | nt
CN(C)S(=O)(=O)c1cccc(C(=O)OCC(=O)Nc2sccc2C(N)=O)c1 | i | nt | nt
N#CCCn1cc(C(=O)NCc2ccccc2)c(-c2cccs2)n1 | i | i | 43.0
Cc1ccc(OCCCC(=O)Nc2ccc(S(N)(=O)=O)cc2)cc1 | i | i | 43
CCOC(=O)C1CCN(C(=O)COc2ccc([N+](=O)[O-])cc2)CC1 | i | i | 43
COc1ccc2[nH]cc(CCNS(=O)(=O)c3ccc(NC(C)=O)cc3)c2c1 | i | i | i
CO[C@H]1CN(C)C(=O)c2cc(NS(=O)(=O)c3cn(C)cn3)ccc2OC[C@@H](C)N(Cc2cccc(F)c2)C[C@H]1C | nt | i | i
C[C@@H]1CCCCO[C@H](CN(C)Cc2ccc(C(=O)O)cc2)[C@@H](C)CN([C@@H](C)CO)C(=O)c2cc(NC(=O)NC3CCCCC3)ccc2O1 | nt | i | i
SMILES | Vif inh | CFTR F508del cor | FGF22 binding
Cc1cccc(NC(=O)NC(C)C(c2ccccc2)N2CCN(C)CC2)c1 (stereo not drawn) | i | i | 43
COCC#Cc1cnc2c(c1)C(=O)N([C@H](C)CO)C[C@@H](C)[C@H](CN(C)C(=O)CCN1CCCCC1)O2 | nt | i | i
COc1ccc(CN(C)C[C@@H]2OCCCC[C@@H](C)Oc3ccc(NC(=O)c4ccncc4)cc3C(=O)N([C@H](C)CO)C[C@H]2C)cc1 | nt | i | i
Cc1c(Cl)c([N+](=O)[O-])nn1CC(=O)NCc1ccco1 | i | nt | nt
Cc1cc(=O)n(C)c(=O)n1CCCCOc1cccc([N+](=O)[O-])c1 | i | i | 43.6
COc1ccc2c3c(n(C)c2c1)[C@H](CO)NCC31CCN(Cc2ccccc2Cl)CC1 | nt | i | i
Cc1ccc(-c2c(C(=O)N/N=C/c3cccs3)nnn2-c2nonc2N)cc1 | i | nt | nt
COc1cccc(C(=O)Nc2ccc3c(c2)OC[C@H](C)N(C)C[C@H](C)[C@@H](OC)CN(C)C3=O)c1 | nt | i | i
NS(=O)(=O)c1ccc(S(=O)(=O)N(CCc2ccccc2)Cc2ccccn2)cc1 | i | 8.4 | i
CC(=O)c1cccc(NC(=O)CN(c2cccc(F)c2)S(C)(=O)=O)c1 | i | nt | nt
C/C=C/c1ccc([C@H]2[C@@H](CNC(=O)CC)N(C(=O)COC)[C@H]2CO)cc1 | nt | 14 | i
O=C(Nc1ccncc1)c1ccc(-c2ccccc2)cc1 | i | i | 45
O=C(N[C@H]1C=C[C@@H](CC(=O)N2CCCCC2)O[C@@H]1CO)c1cccc(F)c1 | nt | i | i
N=C1/C(=C\c2ccc(OC(=O)c3ccco3)cc2)C(=O)N=C2SC=NN12 | i | i | 44
O=[N+]([O-])c1ccc(Sc2cccc[n+]2[O-])c2nonc12 | 77 | 45 | i
Cn1cccc1/C=C1\SC(=Nc2cccc(O)c2)NC1=O | i | 9.1 | i
Cc1noc(C)c1NC(=O)Nc1ccc2c(c1)CC(=O)N([C@H](C)CO)C[C@@H](C)[C@H](CN(C)Cc1ccc(-c3ccccc3)cc1)O2 | nt | i | i
C=C(C)CNC(=O)CCc1nnc(Cc2cccc(C(F)(F)F)c2)o1 | i | i | 43
COc1ccc(C=NNC(=O)CCCC(=O)NN=Cc2ccc(OC)c(O)c2)cc1O | i | 15 | i
Cc1nc(S/C(=C/c2ccc(-c3cc(Cl)ccc3C)o2)C(=O)O)n[nH]1 | 51.9 | i | i
O=C(O)CN1C(=O)C2C3C=CC(C3)C2C1=O (stereo not drawn) | i | i | i
CC(C)N(C[C@@H]1N[C@H](CO)[C@@H]1c1ccc(C2=CCCC2)cc1)C(=O)C1CC1 | nt | i | nt
CCCC#Cc1ccc([C@@H]2[C@H]3CN(S(=O)(=O)Cc4ccccc4)CC(=O)N3[C@H]2CO)cc1 | nt | i | nt
Cc1cc(C(=O)COc2ccc(C#N)cc2)c(C)n1CC1CCCO1 (stereo not drawn) | i | i | 43.2
CC(=O)Nc1ccc(Nc2nc(Cl)nc(Nc3ccc(NC(C)=O)cc3)n2)cc1 | i | i | 44
O=C(C1CC1)N1CC(=O)N2[C@H](CO)[C@@H](c3ccc(-c4cccnc4)cc3)[C@H]2C1 | nt | i | nt
CNC(=O)C[C@@H]1CC[C@H]2[C@H](COc3ccc(NC(=O)c4cc(C)on4)cc3C(=O)N2C)O1 | nt | i | i
Cc1nc(S/C(=C/c2ccc(-c3ccc(Cl)cc3)o2)C(=O)O)n[nH]1 | i | nt | nt
COc1ccc(NC(=O)CC2C(=O)N(c3ccc(Cl)cc3)C(=S)N2CCc2ccccn2)cc1 (stereo not drawn) | i | i | i
CCOC(=O)c1cnc(-c2cccc(OC)c2)[nH]c1=O | i | nt | nt

Bioassay records as filed in PubChem BioAssay.
